Assay results reported in PubChem BioAssay (NCI).
About 83,000 compounds went through this panel and 20% of them were active in at least one assay; those are over-represented in the sample as a whole.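 Results are percent growth after 48 hours of single-concentration exposure. 100 means growth as in untreated cells, lower positive values show inhibition; negative values down to -100 show cell death.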 Values without a mark were called inactive. Active and inactive are the calls of the source. Rule for the calls: active = growth percent below 10; inactive = the rest.

These compounds were tested on MDA-MB-468 breast (assay: NCI-60 one-dose screen, 48 h (100 = growth as untreated, 0 = no growth, -100 = all killed)). Settings: 10 µM unless noted.

Structure (SMILES)	growth
CCN(CC)c1cc(/C=C/c2ccc(OC)c(OC)c2)nc2cc(F)c(F)cc12	-32.6% (active)
Cc1cc(C#Cc2ccc(C(C)(C)C)cc2)ccc1-n1c(/C=C/c2c(Cl)cccc2Cl)nc2ccccc2c1=O	91.1%
Cc1ccc(NC(=O)c2ccc(Nc3ncnc4c3cnn4-c3cccc(F)c3)cc2)cc1	96.6%
N=c1c2cc(-c3ccccc3)oc2ncn1/N=C/c1ccc(Cl)cc1	88.2%
CC(C)CCSc1nc(Nc2ccccc2)c(C#N)c(-c2ccc(F)cc2)n1	60.6%
Fc1ccc2[nH]cc(-c3nc(-c4c[nH]c5ncccc45)cs3)c2c1	34.9%
COC(=O)c1cc(Br)ccc1O	93%
CCCCCCCNC(=O)CCCNc1ncnc2c1ncn2-c1cccc(C(C)O)c1 (centres undefined)	59.7%
CN(C)CC(=O)Nc1ccc(Cn2nnc3c2C(=O)c2nnn(Cc4ccc(NC(=O)CN(C)C)cc4)c2C3=O)cc1	-79% (active)
C#CC(F)(F)[C@]1(O)CCC2C3CCC4=CC(=O)CCC4=C3[C@@H](c3ccc(N(C)C)cc3)C[C@@]21C (some centres undefined)	101%
O[C@@H]1Cc2ccc3ccccc3c2N[C@H](c2ccoc2)C1	79.4%
O=C(Nc1nc(-c2ccc(Cl)cc2)cs1)c1cc(-c2ccc(Br)cc2)nc2ccc(Cl)cc12	98.7%
N#C/C(=C\c1ccc(N2CCCCC2)cc1)C(=O)Nc1sc2c(c1C#N)CCC2	119%
Cc1ccccc1C(=O)c1ccccc1C(=O)O	108%
